RTF Ca sens inh = cardiac RTF calcium desensitization; IANBD-labeled cardiac RTF, Ca2+ fluorescence; inhibition, % at 7.15 µM; 340,000 compounds, 0.12% hits;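 active = inhibition above the mean inhibition of all tested compounds plus 3 SD, cut at about 17% in these data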;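 note: assay run at fixed EC70 calcium of 1.6 mM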
IDE cell activ = IDE (human) activation, cell-based; activation, % at 5.96 µM; 340,000 compounds, 0.073% hits; HEK cells, FAbeta-B cleavage, fluorescence polarization; 0% vehicle, 100% cell-free pure enzyme wells;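 active = activation above the mean of all tested compounds plus 3 SD, set per screening campaign, cut at about 17% in these data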
TPT1 inh = C. albicans TPT1 enzyme inhibition; inhibition, % at 5 µM; AID 1962; 300,000 compounds, 0.81% hits; recombinant caTPT1, FP RNA substrate dephosphorylation;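 active = inhibition above the mean of all tested compounds plus 3 SD, set per screening campaign, cut at about 24% in these data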;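 note: plate controls were DMSO alone for no effect and ferristatin control at 100 nM for full effect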
RTF Ca sens act = increases calcium sensitivity of human cardiac regulated thin filaments; P19429+P45379; IANBD-labeled TnC RTF fluorescence at EC20 calcium; 0% EC20 calcium, 100% full calcium; activation, % at 7.2 µM; 340,000 compounds, 0.24% hits;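 active = activation above the mean over all tested compounds plus 3 SD, cut at about 30% in these data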;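 note: rise in fluorescence read as greater calcium sensitivity of cardiac thin filaments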
CRFBP-R2 agonist = agonists of human CRF-binding protein/CRF-R2 receptor complex | HEK293 CRF-R2/CRF-BP, calcium dye fluorescence (FLIPR); percent of saturating CRF peptide response | activation, % at 13.2 µM | 350,000 compounds, 0.46% hits | AID 588473;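 active = activation of at least 50%, plus an integration ratio under a set limit after plate pattern correction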;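 note: plate controls were neutral control wells without compound for no effect and CRF at EC100 for full effect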
IDE cell inh = inhibits human insulin-degrading enzyme in HEK cells; FAbetaB cleavage, fluorescence polarization; 320,000 compounds, 0.41% hits; inhibition, % at 5.59 µM;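 active = percent inhibition above the average of all tested compounds plus 3 SD, set per screening campaign, cut at about 16% in these data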;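 note: IDE supplied by intact live HEK cells; FP after avidin binding of uncleaved biotin substrate so inhibition keeps polarization high; 0% = DMSO wells and 100% = 60 µM reference IDE inhibitor Ii1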
IDE cell inh cf = confirmation of human insulin-degrading enzyme inhibitors in cells | shares compounds with IDE cell inh | HEK cells, FAbetaB cleavage, fluorescence polarization | inhibition, % at 5.59 µM | 1,200 compounds, 51% hits | AID 435028;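 active = mean inhibition across triplicate wells above the cutoff set by the earlier primary insulin-degrading enzyme screen, cut at about 16% in these data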;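 note: 0% = DMSO wells and 100% = 60 µM reference IDE inhibitor Ii1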
HEK293 tox = counter-screen for IDE inhibitors: cytotoxicity in HEK cells | AID 449730 | inhibition, % at 5.59 µM | shares compounds with IDE cell inh | 1,200 compounds, 28% hits | HEK293 cytotoxicity, ATP luminescence; in the data active = inhibition above about 22%;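 note: 0% = vehicle wells and 100% = reference cytotoxic drug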
Active calls of the source: *; i = inactive; x = no result shown; + = active, no number. Most compounds without a hit are left out; they make up all but 1.5% or so of the library.

SMILES	RTF Ca sens inh	IDE cell activ	TPT1 inh	RTF Ca sens act	CRFBP-R2 agonist	IDE cell inh	IDE cell inh cf	HEK293 tox
Cc1c(NC(=O)c2cc3c(s2)-c2ccccc2OC3)cccc1[N+](=O)[O-]	0	-9	-2	-2	-2	27*	2	39*
Cc1cc(C(=O)N2CCN(c3ccc(C(F)(F)F)cn3)CC2)c(C)o1	0	-18	-4	9	-4	17*	2	21
COc1ccc2nc(C)cc(Nc3ccc(C)cc3)c2c1	-5	2	x	6	1	x	x	x
O=C(NCC1CCCO1)c1ccc(COc2ccc(Br)cc2)cc1 (stereo not given)	13	-13	-8	4	-4	22*	5	24*
O=C(CSc1ccc([N+](=O)[O-])cc1)Nc1nnc(C2CC2)s1	-4	7	x	-3	-1	4	x	x
COc1ccc(N(CC(=O)NC2CCCCCC2)S(=O)(=O)c2ccc(C)cc2)cc1OC	-11	3	-3	-1	0	3	x	x
O=C1Nc2ccccc2Oc2cc([N+](=O)[O-])ccc21	-10	4	12	0	9	3	x	x
CCN1CCSc2ccc(C(=O)NCc3ccccc3C)cc21	-2	1	0	0	1	-1	x	x
CN(C)S(=O)(=O)c1ccc(C(=O)NCC2(N3CCCCC3)CCCCC2)cc1	0	0	1	-2	2	0	x	x
COc1cc(/C=C2/CCCC(C(=O)C(F)(F)F)=C2O)ccc1O	-10	0	19	2	1	3	x	x
O=c1[nH]c2cc(Br)cnc2nc1/C=C(\O)c1ccc(F)cc1	-14	-50	19	-1	22	26*	65*	13
COc1ccc(NC(=O)c2cc3c(Cl)nc4ccccc4c3s2)cc1OC	-4	-16	-2	-10	0	19*	14	17
COc1cc(C(=O)OCC(=O)Nc2ccc3c(c2)OC(F)(F)O3)ccc1OCc1c(C)noc1C	-6	1	0	-4	4	17*	3	7
Cc1ccc(OCCSc2nnc(-c3cccs3)n2C)cc1	-4	-20	-2	10	0	20*	8	6
CC(NC(=O)c1ccc(N(C)C)c([N+](=O)[O-])c1)c1ccc(-n2ccnc2)cc1 (stereo not given)	2	-4	0	-3	-2	19*	8	12
CCOc1ccc(NC(=O)CSc2nc3[nH]ncc3c(=O)n2-c2ccccc2OC)cc1	10	-38	-6	-9	1	62*	8	7
COc1ccc2cc(OCC(=O)NNC(=O)Nc3ccc(C(C)=O)cc3)ccc2c1	0	-2	1	3	2	-4	x	x
Cc1ccc(C)c(-n2sc3ccc(F)cc3c2=O)c1	2	-22	x	-5	31	36*	19*	69*
CCCCCC1NC(=O)NC1CCCCCC(=O)O (stereo not given)	0	-8	-5	6	1	4	x	x
COc1ccc(-c2cc(-c3ccc(OC)c(OC)c3)n[nH]2)c(O)c1	-2	-4	-5	0	-3	17*	8	14
CC(c1nccs1)N(C)C(=O)CCc1nnc(-c2ccc(-c3ccccc3)cc2)o1 (stereo not given)	2	-16	2	0	1	25*	4	17
Cc1ccc(C(=O)NNC(=O)COC(=O)COc2ccccc2C#N)cc1	0	-7	x	-2	0	-3	x	x
CS(=O)(=O)c1ccc(C(=O)NCC2(N3CCCCC3)CCCCC2)cc1	3	0	-3	-4	0	16*	6	10
O=C1c2ccccc2-c2onc3ccc(NCc4ccco4)c1c23	i	-4	-71	715*	148*	20*	91*	27*

Source: PubChem BioAssay
